PubChem BioAssay (NCI)
The panel holds about 83,000 compounds, 20% with a hit somewhere; the sample as a whole holds those more often.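 Single-concentration screen, 48 h exposure, 96-well plates. Endpoint: percent growth. Below 10 = active.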 Unmarked numbers belong to inactive results. The source made the active and inactive calls.

system: NCI-H322M lung; assay: NCI-60 one-dose screen, 48 h (100 = growth as untreated, 0 = no growth, -100 = all killed); conditions: 10 µM unless noted
Procedure: Growth inhibition of the NCI-H322M human Non-Small Cell Lung tumor cell line is measured as a screen for anti-cancer activity. Cells are grown in 96 well plates and exposed to the test compound for 48 hours. Compounds are tested at a single concentration, which is 10^-5 M for most compounds. The reported endpoint is percent growth (GI% or GIPRCNT), where numbers from 0 - 100% represent growth inhibition, and numbers from -100% - 0 represent cell death. For example, a value of 40 represents 60% growth inhibition. A value of 0 means no net growth occurred over the course of the experiment. A value of -40 indicates 40% of cells at the beginning of the experiment died by the end of the experiment. A value of -100 means all cells are dead at the end of the experiment.
NCI-60 Human Tumor Cell Lines Screen was performed using the standard one-dose NCI protocol, which is described in more detail at https://dtp.cancer.gov/discovery_development/nci-60/default.htm.
Compounds with GIPRCNT values below 10 were considered active. Activity score was based on GIPRCNT using the following formula: […]
Score is 0 for GIPRCNT values of 100 or above, 50 for GIPRCNT values of 0, and 100 for GIPRCNT values of -100.

SMILES | growth
COCCNC(C(=O)c1ccccc1)c1ccccc1 (stereo not given) | 100%
Oc1ccc(O)c(-[n+]2ccccc2)c1 | 109%
CNCCCOc1c(Br)cc(CCNC(=O)/C(Cc2cc(Br)c(OC)c(Br)c2)=N/O)cc1Br | 21%
CC(=O)Oc1ccc(C(OC(C)=O)OC(C)=O)cc1 | 98.9%
O=C1C(SCCO)=C(SCCO)C(=O)N1c1ccc(-c2ccccc2)cc1 | 124%
COc1cc(NC(C)CCCN2C(=O)c3ccccc3C2=O)c2nc(C)ccc2c1OC (stereo not given) | 76.2%
COc1ccc2c(c1)OC(N)=C(C#N)C2c1ccc(F)c(F)c1 (stereo not given) | 51.4%
CC1(C)N=C(N)N=C(N)N1c1cccc(CCCCc2ccccc2)c1 | 21.6%
Cl[C@@H]1CCO[C@H](c2cc3ccccc3c3ccccc23)C1 | 94.6%
COc1ccc(/C=C/C(=O)c2ccc(Oc3ncnc4ccccc34)cc2)cc1OC | 76.1%
CC(C(=O)O)N1C(N)=NNC1c1ccccc1O (stereo not given) | 82.3%
O=C(Nc1ccccc1F)Nc1ccccc1Cl | 103%
c1ccc2c(c1)Oc1cccnc1-n1nccc1-2 | 102%
Cc1nccc2c3ccc(OCc4cn(-c5ccc(Br)cc5)nn4)cc3n(CCCc3ccccc3)c12 | 91.1%
COc1ccccc1S(=O)(=O)Nc1ccc2c3c(cc(-c4cnn(C)c4)nc13)C(=O)N2C | 47.4%
Cc1c(NC(=O)c2sc3nc4c(cc3c2N)CN(Cc2ccccc2)CC4)cccc1C(F)(F)F | 73.1%
CCOC(=O)CSc1nnc(-c2cc3c([nH]c4ccccc43)c(-c3cccc(O)c3)n2)n1-c1ccc(C)cc1 | 95.2%
O=c1[nH]ccc2nc(N3CCC(O)CC3)nc(Nc3cccc(C(F)(F)F)c3)c12 | 102%
COc1ccc(-c2nnc(SCC(=O)Nc3ccc(C(=O)/C=C/c4ccc(OC)c(OC)c4)cc3)o2)cc1 | 94.6%
Cc1cc(C)c(O)c(C(=O)CC(Br)C(=O)O)c1 (stereo not given) | 101%

SMILES | growth
CCOc1ccc(NC2=C(Cl)C(=O)c3ccccc3C2=O)cc1 | 105%
CC(C)(C)NCC(O)COc1c(Br)c(Br)c(Br)c2c1OC(C)(C)C2 (stereo not given) | -19.3% (active)
COc1cc(-c2nc(SCC(=O)Nc3ccc(C(C)=O)cc3)[nH]c(=O)c2C#N)cc(OC)c1OC | 45.3%
CCNc1ncnc2n[nH]nc12 | 101%
C=C1C(=O)O[C@H]2[C@H]1CC/C(C(=O)NCCOCCOCC(=O)Nc1ccc(OC)c(C(N)=O)c1O)=C\CC[C@@]1(C)O[C@@H]21 | 94.2%
Cn1cnc([N+](=O)[O-])c1N1c2ccncc2Sc2ccncc21 | 110%
S=C=NP1(N=C=S)=NP(N=C=S)(N=C=S)=NP(N=C=S)(N=C=S)=NP(N=C=S)(N=C=S)=N1 (stereo not given) | 80.9%
S=c1n(CNc2ccc(Cl)nn2)nc(-c2cc(Cl)cc(Cl)c2Cl)n1/N=C/c1ccc(Cl)cc1 | 74.9%
Nc1ncnc2c1c(C(F)(F)F)cn2[C@@H]1O[C@H](CO)[C@@H](O)[C@H]1O | 19.5%
Cc1cn(-c2cc(C(=O)Nc3cccc(-n4ccc5c(NC(=O)c6ccccc6)nccc54)c3)cc(C(F)(F)F)c2)cn1 | 32.9%
NS(=O)(=O)c1ccc(CCN2C(=O)/C(=C\c3ccc(Cl)cc3)C=C2c2ccc(Oc3ccccc3)cc2)cc1 | 79.2%
CC1=C[S+](c2ccccc2)c2cccc3cc4ccccc4c1c23 (stereo not given) | 21.5%
COc1ccc(Cn2cc3c(c2-c2cc(OC)c(OC)c(OC)c2)CCc2c(CO)noc2-3)cc1 | 39.7%
CCCCn1c(-c2cccc(OC)c2)nc2cc(OC)c(OC)cc2c1=O | 197%
NC(=NCCCOc1ccc(F)cc1)Nc1ccc(Cl)c(Cl)c1 | 69.3%
Cc1ccc2nc(-c3ccc(-n4on4-c4ccc(/C=C/c5ccc(-n6on6-c6ccc(-c7nc8ccc(C)cc8s7)cc6)cc5S(=O)(=O)O)c(S(=O)(=O)O)c4)cc3)sc2c1 | 112%
CO[C@H]1/C=C/C=C/C=C/C[C@H](OC(=O)[C@@H](C)NC(=O)C2CCCCC2)[C@H](C)[C@@H](O)/C(C)=C\CCC2=CC(=O)C=C(NC(=O)C1)C2=O | -2.45% (active)
Cn1c2ccccc2c2ssc(=S)c21 | 89.9%
OCCOCC(F)(F)F | 97.8%
CCOC(=O)c1noc2c1CCc1cn(Cc3cc(OC)cc(OC)c3)cc1-2 | 102%
